# MPTP block – permeability transition pore inhibition. isolated mouse mitochondria, Ca2+ swelling absorbance, 30 min. inhibition, % at 10 µM. 360,000 compounds, 1.4% hits;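 active = inhibition of 50% or more, scaled per plate between neutral and stimulator controls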;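 also: 0% = DMSO wells given calcium and 100% = 1 mM EGTA wells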
# Mdm2-MdmX inh – human Mdm2/MdmX binding inhibition; 330,000 compounds, 3% hits; AID 485346; SaOS-2 split-luciferase Mdm2/MdmX complementation, luminescence; inhibition, % at 8 µM;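 active = inhibition of at least 50% at 8 µM in the primary screen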
# Beta cell apopt – blocks beta cell apoptosis | protection from apoptosis, % (test concentration not listed) | INS-1E cytokine-induced death, ATP luminescence, 48 h; percent of positive-control rescue, neutral wells zero | 300,000 compounds, 0.8% hits;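 active = Every replicate reaches about 75%, or at least half do and their mean reaches it too, limit read from the data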;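 also: 0% = cytokine-treated negative control wells and 100% = positive control rescue; higher means more ATP so stronger rescue from cytokine killing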
# CSC inhib – cancer stem cell inhibition. 300,000 compounds, 1.1% hits. inhibition, % at 7.5 µM. cancer stem cell-like cells viability, luminescence; in the data active = inhibition above about 75%; tested in HMLE shEcad cells
# Gli-Sufu antag – Gli-Sufu pathway antagonism; Sufu-KO-LIGHT fibroblasts, Gli luciferase reporter luminescence; inhibition, % at 5 µM; 340,000 compounds, 0.74% hits;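 active = inhibition above about 55%, limit read from the data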;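 also: 0% = DMSO-treated cells and 100% = wells with medium but no cells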
# NR3A LBD binder – NR3A (human) ligand-binding domain modulation | NR3A LBD differential scanning fluorimetry, Tm shift; 0% = protein alone, 100% = glycine-bound protein | Tm shift relative to glycine control, % at 25 µM | 340,000 compounds, 2.5% hits;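 active = melting temperature shift of at least 10% of the positive control shift, at one fixed dose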
# Active calls of the source: *; ? = inconclusive; / = not tested or not shown. A selection: hits, their analogues and other compounds. The true share with any hit is near 6.6%.
SMILES,MPTP block,Mdm2-MdmX inh,Beta cell apopt,CSC inhib,Gli-Sufu antag,NR3A LBD binder
C[C@]12c3[nH]c4ccc(Cl)cc4c3CCN1C(=O)[C@@H](CC(=O)NCCN1CCOCC1)C[C@@H]2C(=O)N1CCCCC1,1,7,/,/,1,0
COc1ccc(OC)c(-c2cc(C(=O)Nc3ccccc3C(N)=O)c3ccccc3n2)c1,0,43,/,33,7,11*
Cc1ccc(NC(=O)NNC(=O)COc2ccc([N+](=O)[O-])cc2)cc1C,1,-1,3,3,28,2
COc1ccc(/C=C/c2ccc3cccc(O)c3n2)cc1Br,2,4,22,31,2,37*
Fc1cc2[nH]c(=S)[nH]c2cc1Cl,4,14,-13,-4,7,32*
CCc1ccc2c(CN(C)Cc3ccccc3OC)cc(=O)oc2c1,1,-36,-3,21,21,-1
CC(=O)CSc1nnc2c3ccccc3nc(C(C)(C)C)n12,1,15,-6,-13,4,-2
O=C(CSCc1c(Cl)cccc1Cl)NCC1CCCO1 (stereo unspecified),-1,11,0,-1,2,-1
CCOC(=O)c1ccc(NC(=O)c2nc(S(=O)(=O)Cc3ccccc3)ncc2Cl)cc1,-5,49,78*,103*,8,-10
COc1ccc(CCN=C(C)c2cc(C)c(C)cc2O)cc1OC,0,-31,2,-12,8,15*
CCNS(=O)(=O)c1ccc(NC(=O)Nc2ccccc2OC)cc1,-1,-18,-3,4,-5,14*
Cc1ccc(NC(CC(=O)c2ccccc2)C(=O)O)cc1Cl (stereo unspecified),2,-142,-1,5,-104,-5
Cc1ccc(S(=O)(=O)CCSc2nc(C)cc(C(F)(F)F)c2C#N)cc1,-2,16,3,-2,-7,1
Cc1ccc(COc2ccsc2C(=O)NN)cc1,-1,0,7,0,15,-2
COc1ccc(Cc2nnc(Nc3c(C)cccc3C)o2)cc1OC,1,9,/,2,0,-1
CC1=NNC(=O)C1CC(=O)N/N=C/c1ccc(C)o1 (stereo unspecified),2,1,-2,4,1,18*
Cc1ccc(S(=O)(=O)N(C)CC(=O)O/N=C(\N)c2ccc([N+](=O)[O-])cc2)cc1,4,-13,-5,-5,-1,21*
Cc1ccccc1C(=O)O/N=C(\N)c1ccc([N+](=O)[O-])cc1,0,35,0,-9,-17,2
COc1ccc(C)cc1Nc1n[n+](-c2ccccc2)c(-c2ccc(NC(C)=O)cc2)s1,-1,6,4,7,-33,-10
CCOc1cc(/C=C2\N=C(SC(C)C(N)=O)N(c3ccc(OC(F)F)cc3)C2=O)ccc1O (stereo unspecified),1,22,17,103*,-3,-13
O=C(Nc1nc2c(F)cc(F)cc2s1)c1ccc([N+](=O)[O-])o1,31,-29,24,96*,-33,-12
CCOC(=O)C(/C(C)=N/NC(=O)C1CC1c1ccccc1)C(C)C (stereo unspecified),-2,13,-5,-7,-4,16*
O=C(COC(=O)C1CCN(c2ccc(C(F)(F)F)cn2)CC1)NCc1ccc(F)cc1,-2,10,1,-23,-6,-4
OC(COCC(F)(F)C(F)(F)C(F)(F)C(F)F)Cn1c2ccccc2c2ccccc21 (stereo unspecified),8,21,3,103*,5,29*
CCOC(=O)N1CCN(C(=O)CSc2nnc(-c3cc(OC)cc(OC)c3)o2)CC1,-2,18,4,-4,2,11*
SMILES,MPTP block,Mdm2-MdmX inh,Beta cell apopt,CSC inhib,Gli-Sufu antag,NR3A LBD binder
O=[N+]([O-])c1ccc2[nH]nc(-c3ccccc3)c2c1,22,-7,0,9,15,-8
O=C(Nc1ccc(-c2nc3cc(Cl)ccc3c(=O)o2)cc1)c1ccco1,0,4,1,-1,-9,11*
COc1ccc(-n2c(-c3ccc(Cl)cc3)c[n+]3c2CCCCC3)cc1,1,23,125*,20,/,1
CC(=O)c1c(C)[nH]c(C(=O)CN2CCN(S(=O)(=O)c3ccccc3)CC2)c1C,-1,15,?,/,3,-2
Cc1ccc(NC(NC(=O)c2cccs2)C(Cl)(Cl)Cl)cc1C (stereo unspecified),1,31,/,10,-1,12*
Cc1ccc(NC(=O)NNC(=O)C2CC(c3cccs3)=NO2)cc1 (stereo unspecified),0,-14,-5,-8,-2,0
c1ccc(-c2cn3c(n2)-c2ccccc2C3)cc1,2,-111,42,28,-104,13*

# Assay outcomes (PubChem BioAssay)
